Laboratory results reported in the supplement of paper PMC6992640.
Where a name gives a salt, the structure may show the parent alone. ± gives the standard deviation of the averaged measurements.

How the values were obtained:
Assay in all cases: cell viability (% of vehicle); higher = less cytotoxic
Settings in all cases: 10 µM; 72 h
HCI01 = test system: HCI01 (cells of a triple-negative basal-like breast cancer xenograft)
HCI03 = test system: HCI03 (cells of an ER-positive luminal breast cancer xenograft)
HCI11 = test system: HCI11 (cells of an ER-positive luminal breast cancer xenograft)
HCI13 = test system: HCI13 (cells of an ER-positive luminal breast cancer xenograft)
HCI16 = test system: HCI16 (cells of a triple-negative basal-like breast cancer xenograft)
UCD52 = test system: UCD52 (cells of a triple-negative basal-like breast cancer xenograft)
WHIM2 = test system: WHIM2 (cells of a triple-negative basal-like breast cancer xenograft)
HCI09 = test system: HCI09 (cells of a triple-negative luminal androgen receptor type breast cancer xenograft)
WHIM30 = test system: WHIM30 (cells of a triple-negative basal-like breast cancer xenograft)
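Note: PDX cells carrying CMV promoter-driven luciferase, viability read as total photon flux per second by IVIS imaging following D-luciferin, vehicle control 0.1% DMSO.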

Compound	cell viability (HCI01)	cell viability (HCI03)	cell viability (HCI11)	cell viability (HCI13)	cell viability (HCI16)	cell viability (UCD52)	cell viability (WHIM2)	cell viability (HCI09)	cell viability (WHIM30)
Oc1ccc(OCc2ccccc2)cc1 [Monobenzone]	187 ± 11	180	157	181 ± 4.9	153	167 ± 14	145 ± 23		
CC1(C)O[C@@H]2C[C@H]3[C@@H]4CCC5=CC(=O)CC[C@]5(C)[C@@]4(F)[C@@H](O)C[C@]3(C)[C@]2(C(=O)CCl)O1 [Halcinonide]	123 ± 21	144	133			168 ± 24	105 ± 1.8	146 ± 72	177 ± 4.2
CC1CC2C3CCC4=CC(=O)C=CC4(C)C3(Cl)C(O)CC2(C)C1(OC(=O)c1ccco1)C(=O)CCl (stereo not drawn) [Mometasone furoate]	94.8 ± 29	151	115			139.5 ± 0.18	83.5 ± 7.3	118 ± 30	
CC12C=CC(=O)C=C1CCC1C2C(O)CC2(C)C1CCC2(O)C(=O)CO (stereo not drawn) [Prednisolone]	135 ± 39	175	132			173 ± 4.8	114 ± 2.7	166 ± 82	
NCCc1cnc[nH]1.O=P(O)(O)O.O=P(O)(O)O [Histamine Phosphate]	117 ± 18	117	98.4		131	99.9 ± 17	98.8 ± 4.3	95.2 ± 15	149 ± 14
CC(=O)OCC(=O)[C@@]12N=C(C)O[C@@H]1C[C@H]1[C@@H]3CCC4=CC(=O)C=C[C@]4(C)[C@H]3[C@@H](O)C[C@@]12C [Deflazacort]	107 ± 38	141	133				119 ± 14	137 ± 32	145 ± 3.2
CC(C)[N+]1(C)C2CCC1CC(OC(=O)C(CO)c1ccccc1)C2.[Br-] (stereo not drawn) [Ipratropium Bromide]	138 ± 45	151	108			148 ± 5.2	103 ± 15	158 ± 79	180 ± 23
CCOC(=O)OC1(C(=O)OCCl)CCC2C3CCC4=CC(=O)C=CC4(C)C3C(O)CC21C (stereo not drawn) [Loteprednol etabonate]	90.8 ± 59	196	123			158 ± 33	105 ± 11	150 ± 70	198 ± 12
CCC(=O)OC1(C(=O)SCF)C(C)CC2C3CC(F)C4=CC(=O)C=CC4(C)C3(F)C(O)CC21C (stereo not drawn) [Fluticasone propionate]	76.7 ± 52	166	133			128 ± 14	102 ± 44	128 ± 33	
O=c1c(-n2ccnn2)c[nH]n1-c1cc(N2CCOCC2)ncn1 [Molidustat (BAY85-3934)]	142 ± 4.8	121	121			163 ± 3.5	104 ± 7.3	27.2 ± 1.8	
CC(=O)OCC(=O)C1(O)C(C)CC2C3CCC4=CC(=O)C=CC4(C)C3(F)C(O)CC21C (stereo not drawn) [Dexamethasone acetate]	114 ± 33	160	138			149 ± 10	119 ± 43	131 ± 45	149 ± 22
CCc1c2c(nc3ccc(OC(=O)N4CCC(N5CCCCC5)CC4)cc13)-c1cc3c(c(=O)n1C2)COC(=O)[C@]3(O)CC [Irinotecan HCl Trihydrate]	70.8 ± 22	165		114 ± 15	105	104 ± 17	68 ± 3.8	120 ± 25	107 ± 19
CC1CC2C(C(O)CC3(C)C2CCC3(O)C(=O)CO)C2(C)C=CC(=O)C=C12 (stereo not drawn) [Methylprednisolone]	145 ± 24	156	136			154 ± 11	119 ± 8.1	123 ± 34	194 ± 12
NCCC(O)(P(=O)(O)O)P(=O)(O)O [Pamidronate]	167 ± 8.5	112	144			137 ± 19		56 ± 19	143.9 ± 0.96
CC1(C)O[C@@H]2C[C@H]3[C@@H]4C[C@H](F)C5=CC(=O)C=C[C@]5(C)[C@@]4(F)[C@@H](O)C[C@]3(C)[C@]2(C(=O)CO)O1 [Fluocinolone Acetonide]	84 ± 59	154	120			131 ± 17	109 ± 34	132 ± 27	
CC1(C)O[C@@H]2C[C@H]3[C@@H]4CCC5=CC(=O)C=C[C@]5(C)[C@@]4(F)[C@@H](O)C[C@]3(C)[C@]2(C(=O)CO)O1 [Triamcinolone Acetonide]	147.2 ± 1.3	171	111			198 ± 18	89.1 ± 12	183 ± 20	
CC12C=CC(=O)C=C1CCC1C3CC(O)C(O)(C(=O)CO)C3(C)CC(O)C12F (stereo not drawn) [Triamcinolone]	117 ± 18	176	130			121 ± 8.9	121 ± 18	112.2 ± 0.86	185 ± 5.1
CCCCOc1ccc(CC(=O)NO)cc1 [Bufexamac]	182.8 ± 1.2		173	141 ± 35		148 ± 29	112 ± 2.7	140 ± 6.6	102 ± 3.6
CN(C)Cc1c(C(=O)NCCOc2ccc(C(=O)NO)cc2)oc2ccccc12		128	9.68	56.1 ± 17			80.6 ± 8.5	70.8 ± 49	
Cc1cnc(Nc2ccc(OCCN3CCCC3)cc2)nc1Nc1cccc(S(=O)(=O)NC(C)(C)C)c1		173	138	61.6 ± 12	161	196 ± 55	43.8 ± 0.93	133 ± 44	
CC(C)Cc1ccc(C(C)C(=O)O)cc1.NCCCCC(N)C(=O)O (stereo not drawn) [Ibuprofen Lysine]		130	138	131 ± 6.2	162	132 ± 29	84.8 ± 3.6	106 ± 12	170 ± 23
COC1=CC(=O)C[C@@H](C)[C@]12Oc1c(Cl)c(OC)cc(OC)c1C2=O [Griseofulvin]	127 ± 7.9		98.7	128 ± 5.8	128	136 ± 24	121 ± 36	141 ± 30	190 ± 15

Compound	cell viability (HCI01)	cell viability (HCI03)	cell viability (HCI11)	cell viability (HCI13)	cell viability (HCI16)	cell viability (UCD52)	cell viability (WHIM2)	cell viability (HCI09)	cell viability (WHIM30)
O=C(C=Cc1cccc(S(=O)(=O)Nc2ccccc2)c1)NO [Belinostat (PXD101)]		104	6.42	55.1 ± 25			43.7 ± 1.1	39.6 ± 33	
O=c1[nH]c(=O)n(C2CC(O)C(CO)O2)cc1I (stereo not drawn) [Idoxuridine]	165 ± 77		106		129	112 ± 6.1		106 ± 8.6	116.3 ± 1.1
COc1ccccc1Oc1c(NS(=O)(=O)c2ccc(C(C)(C)C)cc2)nc(-c2ncccn2)nc1OCCO.O [Bosentan Hydrate]		124	101	172 ± 36		125 ± 8.9	87.1 ± 8.3	87.8 ± 26	184 ± 2.7
CC12CCC(=O)C=C1C1CC1C1C2CCC2(C)C1C1CC1C21CCC(=O)O1 (stereo not drawn) [Drospirenone]		150		84.8 ± 24			39.5 ± 12	178 ± 190	
Nc1ccccc1NC(=O)c1ccc(CNc2nccc(-c3cccnc3)n2)cc1 [Mocetinostat (MGCD0103, MG0103)]		87	5.73	150 ± 160			109 ± 13	78.4 ± 73	
CC=C1NC(=O)C2CSSCCC=CC(CC(=O)NC(C(C)C)C(=O)N2)OC(=O)C(C(C)C)NC1=O (stereo not drawn) [Romidepsin (FK228, depsipeptide)]		177		66.1 ± 6.7			34.4 ± 4.2	77.5 ± 29	
OCC1OC(Oc2cc(O)cc(C=Cc3ccc(O)cc3)c2)C(O)C(O)C1O (stereo not drawn) [Polydatin]	155 ± 18		142	99.9 ± 1.1	195		109 ± 35	113 ± 15	
CCC(CO)Nc1nc(NCc2ccccc2)c2ncn(C(C)C)c2n1 (stereo not drawn) [Roscovitine (Seliciclib,CYC202)]	80.4 ± 47		176	77.4 ± 2.6	138	145 ± 25	90.4 ± 1.3	55.1 ± 22	123 ± 4.2
CN1CCN(c2ccc3c(c2)NC(=C2C(=O)N=c4cccc(F)c4=C2N)N3)CC1 [Dovitinib (TKI-258, CHIR-258)]	92.5 ± 18		79			125 ± 32	69.8 ± 20	49.8 ± 24	104 ± 1.8
Nc1nc(NC2CC2)c2ncn(C3C=CC(CO)C3)c2n1.O=S(=O)(O)O (stereo not drawn) [Abacavir sulfate]	161 ± 13		139	134 ± 16	157	196 ± 5.3	128 ± 5.2		
C#Cc1cccc(Nc2ncnc3cc(OC)c(OCCCCCCC(=O)NO)cc23)c1		105	4.55	77.52 ± 0.49			44.4 ± 5	22.1 ± 10	
COc1ccc(-c2cc(=O)c3c(O)cc(O)cc3o2)cc1O [Diosmetin]	169 ± 46				181			170 ± 120	
Cc1nnc(C(C)C)n1C1CC2CCC(C1)N2CCC(NC(=O)C1CCC(F)(F)CC1)c1ccccc1 (stereo not drawn) [Maraviroc]	110 ± 12		129	73.7 ± 15	163	88.8 ± 1.3	91.4 ± 26	95.9 ± 3.6	123 ± 18
CCN(CC)CCOc1ccc(C(=C(Cl)c2ccccc2)c2ccccc2)cc1.O=C(O)CC(O)(CC(=O)O)C(=O)O [Clomiphene citrate]		51.5	95.8	39.3 ± 1.4	134	62.5 ± 0.63	35.1 ± 12	34.9 ± 3.9	146 ± 15
CC(=O)c1c(C)c2cnc(Nc3ccc(N4CCNCC4)cn3)nc2n(C2CCCC2)c1=O.O=S(=O)(O)CCO	154 ± 77		154	179 ± 75	180	105 ± 7.7	103 ± 13	78 ± 29	145 ± 2.8
CC(=O)OCC(=O)C1CCC2C3CCC4=CC(=O)CCC4(C)C3CCC12C (stereo not drawn) [Deoxycorticosterone acetate]		132	112	141 ± 23	135	139 ± 19	140 ± 10	95.7 ± 46	164 ± 12
O=c1oc2cc(O)ccc2s1 [Tioxolone]	115.5 ± 0.72		96.8	85.9 ± 17	172	109.1 ± 0.84	129 ± 28	87.9 ± 13	145 ± 30
O=C(O)C1=CC(=NNc2ccc(S(=O)(=O)Nc3ccccn3)cc2)C=CC1=O [Sulfasalazine]		124	137	161 ± 27	180	100 ± 5	105 ± 8.7	119 ± 9.1	181 ± 26
CC[C@]1(O)C[C@H]2CN(CCc3c([nH]c4ccccc34)[C@@](C(=O)OC)(c3cc4c(cc3OC)N(C=O)[C@H]3[C@@](O)(C(=O)OC)C(OC(C)=O)[C@]5(CC)C=CCN6CC[C@]43C65)C2)C1.O=S(=O)(O)O (stereo partly drawn) [Vincristine]		111	112	42.2 ± 2.8	200	85.1 ± 13	90.5 ± 12	91.3 ± 26	153 ± 16
N#CCC(C1CCCC1)n1cc(-c2ncnc3[nH]ccc23)cn1 (stereo not drawn)		185	129	76.1 ± 14	106	117.7 ± 0.47	134 ± 12	106 ± 19	187.4 ± 1.7
Cn1cnc2c(F)c(Nc3ccc(Br)cc3Cl)c(C(=O)NOCCO)cc21 [AZD6244 (Selumetinib)]		83.9	112	92.21 ± 0.79		84.4 ± 13	79.7 ± 8.5	82.9 ± 23	
Nc1nc(NC2CC2)c2ncn(C3C=CC(CO)C3)c2n1 (stereo not drawn) [Abacavir]	173 ± 35		118	193 ± 30	121		179 ± 28		
